ELG1 repair inh = ELG1-dependent DNA repair inhibition; HEK293T ELG1-luciferase reporter, luminescence, 16 h; DNA damage induced by 5-fluorouridine; Potency, µM (doses to about 46.1 µM), for the others: at the top dose activity change, negative = inhibition, actives largely listed as inhibitors; hit rate 2.3% among 330,000; note: potency is the fitted concentration of half-maximal effect; nearly all actives have a fitted effect of over 55% in size
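HEK293T cells expressing luciferase-tagged ELG1 (2,000/well) received 5-Fluorouridine plus compound or DMSO for 16 hr at 37 °C. Luciferase was read by ONE-Glo luminescence after 30 min at room temperature.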
DT40 TDP1 no CPT = qHTS for Inhibitors of human tyrosyl-DNA phosphodiesterase 1 (TDP1): qHTS in cells in absence of CPT; DT40 Tdp1-/- hTDP1 cells, no CPT, ATP luminescence, 48 h; Potency, µM (doses to about 46.2 µM), without a hit: at the highest dose activity change, negative = growth inhibition, most hits filed as inhibitors; hit rate 15% among 420,000; AID 686978, 2013; note: potency is the fitted concentration of half-maximal effect; nearly all actives have a fitted effect of over 55% in size
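Readout: luminescence from CellTiter-Glo after 30 min in the dark at RT. Cells: DT40 Tdp1-/- with stable hTDP1, 400/well. Exposure: compounds alone, ≥48 hr, 37 °C.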
RORgamma inh = blocks mouse ROR gamma transcriptional activity; P51450; Potency, µM (doses to about 53.6 µM), without a hit: at the top dose activity change, negative = inhibition, most hits filed as inhibitors; AID 2551; hit rate 5.4% among 310,000; Drosophila S2 Gal4-RORgamma UAS-luciferase reporter, 20 h; note: potency is the fitted concentration of half-maximal effect; nearly all actives have a fitted effect of over 60% in size
Target sequence (P51450 whole entry, looked up, the tested form may be a part): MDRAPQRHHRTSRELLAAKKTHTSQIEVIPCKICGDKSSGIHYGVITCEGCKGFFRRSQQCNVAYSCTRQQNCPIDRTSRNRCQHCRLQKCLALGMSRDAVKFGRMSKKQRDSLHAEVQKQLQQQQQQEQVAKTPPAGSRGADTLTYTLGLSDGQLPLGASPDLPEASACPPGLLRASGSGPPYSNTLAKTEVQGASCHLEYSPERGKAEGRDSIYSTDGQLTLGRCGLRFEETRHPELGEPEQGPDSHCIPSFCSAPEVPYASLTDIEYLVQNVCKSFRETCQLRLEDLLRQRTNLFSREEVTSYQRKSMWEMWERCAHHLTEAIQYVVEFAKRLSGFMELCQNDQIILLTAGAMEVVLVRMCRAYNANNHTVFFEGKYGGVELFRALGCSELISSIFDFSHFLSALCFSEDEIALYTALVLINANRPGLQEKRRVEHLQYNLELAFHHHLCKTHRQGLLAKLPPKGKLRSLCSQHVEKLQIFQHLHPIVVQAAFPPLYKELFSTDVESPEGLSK
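Luciferase reporter read in Schneider cells carrying Gal4-RORγ (mouse) and UAS-Photinus luciferase; cells given compound 1 h before 700 uM copper sulfate induction, then incubated 20 h at ambient temperature.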
Gal4-VP16 FLuc = inhibits Gal4-VP16 luciferase reporter, ROR gamma counter-screen; Drosophila S2 Gal4-VP16 UAS-luciferase, luminescence, 20 h; Potency, µM (top dose mostly 53.6 µM), for the others: at the top dose activity, negative = inhibition, hits mostly inhibitors; hit rate 3.5% among 310,000; AID 2546;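 note: Gal4-VP16 expression switched on by copper sulfate through the metallothionein promoter; potency is the fitted concentration of half-maximal effect; nearly all actives have a fitted effect of over 50% in size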
DT40 TDP1 CPT = growth inhibition of DT40 Tdp1-/-;hTDP1 cells with camptothecin (screen for TDP1 inhibitors); hit rate 12% among 420,000; AID 686979; Potency, µM (top dose mostly 46.2 µM), without a hit: at the top dose activity change, negative = growth inhibition, actives largely listed as inhibitors; chicken DT40 Tdp1-/-;hTDP1 cells + 20 nM CPT, ATP luminescence, 48 h; note: potency is the fitted concentration of half-maximal effect; nearly all actives have a fitted effect of over 55% in size
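Cell growth measured by CellTiter-Glo luminescence after a minimum 48 h, 37 C compound exposure with 20 nM CPT in Tdp1-knockout DT40 cells stably expressing hTDP1, seeded 400/well; qHTS titration format.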
IL-1B inflam inh = inflammasome signaling inhibition, IL-1 beta readout; hit rate 4.7% among 360,000; activity change, % at 57.5 µM; THP-1 LPS/ATP IL-1B secretion, AlphaLISA, 16 h; active compounds read low; in the data active = activity change below about -50%; inconclusive = mostly about -30% to -49%
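Secreted IL-1B measured by AlphaLISA bead assay after 16 h compound exposure of THP-1 cells; compounds (final up to 57.5 uM) added 1 h before LPS (250 ng/mL) and ATP (1.25 mM) stimulation; lower signal means less secretion.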
An asterisk follows results filed as active; ? = inconclusive; . = not tested or not shown; [ ] = another dose, or the depositor's remark. This is a sample that favours compounds with a hit; in the whole collection about 21% have one here. Unless noted, calls come from the whole dose curve; as a rule, active = well fitted curve in the direction sought with a large enough effect; inconclusive = small, poorly fitted or top-dose-only effect, or another doubt; inactive = no such curve, though single readings can be large; an effect the other way counts as inactive or inconclusive. % is set by controls: 0 for no effect and ±100 for the full control effect.

SMILES	ELG1 repair inh	DT40 TDP1 no CPT	RORgamma inh	Gal4-VP16 FLuc	DT40 TDP1 CPT	IL-1B inflam inh
Cc1onc(-c2ccccc2)c1C(=O)NC(=S)NNC(=O)c1cccnc1	-11.0%	?	?	-17.9%	2.5%	2.9
COc1ccc(S(=O)(=O)N(C)C)cc1NS(=O)(=O)c1ccc(F)c(F)c1F	-8.7%	?	4.47µM*	12.6µM*	-3.2%	16.6
O=C1/C(=C/c2ccccn2)SC(=S)N1NS(=O)(=O)c1ccccc1	-5.6%	?	-15.0%	0.0%	-5.6%	-15.6
COc1ccc(N(CCOc2ccccc2)S(=O)(=O)c2ccccc2)cc1	-17.2%	16.4µM*	.	.	?	-4.9
O=C1c2cccc3cccc(c23)C(=O)N1OS(=O)(=O)c1ccc(Cl)cc1	12.2%	18.4µM*	5.3%	-5.3%	?	-1.3
C=CCN(c1cccc(C(F)(F)F)c1)S(=O)(=O)c1cccc(C(=O)OCC(=O)NCCC)c1	-2.8%	-3.3%	0.6%	-3.0%	7.9%	22.2
CCOC(=O)c1cccc(NC(=O)c2cnc3ccccc3n2)c1	12.4%	25.9µM*	?	?	?	-12.7
CC(C)N(CC(N)=O)c1ncnc2sc(-c3ccccc3)cc12	-19.4%	?	16.4%	-6.5%	?	.
CCOc1ccc(NC(=O)CN2CCN(CC(=O)Nc3ccc(Cl)c(C(F)(F)F)c3)CC2)cc1	?	9.2µM*	2.7%	?	11.6µM*	-59.0*
Cc1cccc(Cn2c(=O)c3c(nc4n3CCCN4Cc3ccccc3)n(C)c2=O)c1	-28.3%	11.2µM*	11.3%	-3.7%	?	?
CCOc1ccc(-c2noc(-c3csc([C@@H]4C[C@H](O)[C@@H](CO)O4)n3)n2)cc1	.	23.1µM*	.	.	?	-10.1
CC(C)(C)[C@@H]1C=C(C(=O)N2CCN(Cc3ccc4c(c3)OCO4)CC2)O[C@H](OCc2ccc(CO)cc2)C1	?	16.4µM*	22.0%	-12.6%	?	-16.5
Fc1ccc(Cn2cccc2C2=NC(c3ccccc3)CO2)cc1 (stereo not given)	27.4%	4.2%	26.1%	-7.7%	-24.7%	-9.7
O=C(NC1CCN(C(=O)Nc2ccc(F)cc2)CC1)c1cccc(F)c1	-7.7%	-10.5%	-29.1%	0.7%	1.9%	8.9
OC(c1cc(F)cc(Cl)c1)c1ncc(-c2ccccc2Cl)[nH]1 (stereo not given)	.	?	.	.	?	4.1
COc1cc(-c2cc(C(=O)Nc3ccncc3)c3ccccc3n2)cc(OC)c1OC	6.51µM*	1.3µM*	.	.	2.91µM*	-50.0*
CCn1cc(C(=O)N2CCN(c3ccccc3F)CC2)c(=O)c2cc(S(=O)(=O)N(C)C3CCCCC3)ccc21	.	?	.	.	-7.2%	.
Cc1ccc2c(CN3CCN(S(=O)(=O)/C=C/c4ccccc4)CC3)cc(=O)oc2c1	-12.8%	?	10.6%	-4.9%	-26.7%	8.6
CCOC(=O)c1ccc(NC(=O)CN2C(=O)COc3ccc(Cl)cc32)cc1	.	16.4µM*	.	.	13µM*	.
CN(C)c1ccc(C(CNC(=O)COc2ccc(Cl)cc2)N2CCCC2)cc1 (stereo not given)	7.8%	?	10.2%	-3.7%	?	?
O=c1c(CCc2ccccc2)nc2cnc(Oc3ccccc3)nc2n1C1CC1	.	?	32.3%	1.0%	?	.
Cc1ccc(CC(=O)O/N=C(\N)c2ccncc2)cc1	-1.3%	0.8%	29.3%	5.2%	-8.4%	9.6
O=C(N/N=C/C(Br)=C\c1ccccc1)c1cccs1	?	13µM*	-34.8%	3.4%	14.6µM*	.
Cc1ccc(NC(=O)CSc2nc3c(c(=O)[nH]2)CCC3)cc1Cl	.	-21.5%	.	.	-27.0%	.
C[C@@H](C(=O)Nc1ccc(SC(F)F)cc1)N1C(=O)C2CCCCC2C1=O (stereo not given in full)	?	-19.5%	.	.	-15.1%	-4.9
O=C(Nc1nc2ccccc2s1)c1ccc(F)cc1	?	?	4.47µM*	?	-4.0%	11.2
